We go through 38 targets from the supplement of paper PMC12067093, “Discovery and optimisation of a covalent ligand for TRIM25 and its application to targeted protein ubiquitination” (Chemical Science, 2025).

Compound in this assay: CC1Cc2ccccc2N1C(=O)C1CCCN(C1)C(=O)CCl (mixture of isomers) [TRIM25 ligand 11 (diastereomer mixture)]
As to the kind of experiment: probe-labelled cysteine peptide fold change vs DMSO (competition) (log2 fold change); higher = less target engagement (more negative = stronger competition). The conditions noted are these: THP-1, incubation time: 4 h.

Targets with the largest changes are over-represented here; the source holds about 21,000 in all.
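Note: competitive chemoproteomic profiling in live THP-1 cells with an iodoacetamide desthiobiotin (IA-DTB) probe, comparing probe-labelled peptide intensities in compound-treated cells against DMSO-treated controls.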

“EIF1_P41567_94_NICQFLVEIGLAKDDQLK (UniProt P41567)”: the “probe-labelled cysteine peptide fold change” value (10 µM) is -1.14 and the “probe-labelled cysteine peptide fold change” value (50 µM) was -0.0838.

As to “FAM111B_Q6SJ93_212_LCIYALK (UniProt Q6SJ93)”, the “probe-labelled cysteine peptide fold change” value (10 µM) is -0.05 and the “probe-labelled cysteine peptide fold change” value (50 µM) is -0.0141.

As to “ENOSF1_Q7L5Y1_67_GTEVVVCAVNALAHHVLNK (UniProt Q7L5Y1)”, the “probe-labelled cysteine peptide fold change” value (10 µM) was -0.0438 and the “probe-labelled cysteine peptide fold change” value (50 µM) is 0.0621.

For “F2_P00734_564_RGDACEGDSGGPFVMK (UniProt P00734)”, the “probe-labelled cysteine peptide fold change” value by setting is: (10 µM) 0.606; (50 µM) 0.325.

As for “EIF3D_O15371_438_WTCCALLAGSEYLK (UniProt O15371)”, the “probe-labelled cysteine peptide fold change” value is, setting by setting: (10 µM) -0.0143; (50 µM) 0.0445.

For the target “ELP3_Q9H9T3_456_CSEETFR (UniProt Q9H9T3)”, the “probe-labelled cysteine peptide fold change” value is 0.298 (10 µM) and 0.202 (50 µM).

Take “FUBP3_Q96I24_109_IQAESGCK (UniProt Q96I24)”: the “probe-labelled cysteine peptide fold change” value was 0.00832 (10 µM) and 0.192 (50 µM).

As for “EIF1B_O60739_69_FACNGTVIEHPEYGEVIQLQGDQRK<|>EIF1_P41567_69_FACNGTVIEHPEYGEVIQLQGDQRK (UniProt P41567+O60739)”, the “probe-labelled cysteine peptide fold change” value reads like this: (10 µM) -0.358; (50 µM) -0.022.

Consider “FECH_P22830_403_QLTLSCPLCVNPVCR (UniProt P22830)”, for which the “probe-labelled cysteine peptide fold change” value runs as follows: (10 µM) 0.0323; (50 µM) 0.0221.

Regarding “FUBP3_Q96I24_366_CGLVIGK (UniProt Q96I24)”, the “probe-labelled cysteine peptide fold change” value runs as follows: (10 µM) -0.0888; (50 µM) 0.0606.

As for “ECM1_Q16610_269_FSCFQEEAPQPHYQLR (UniProt Q16610)”, the “probe-labelled cysteine peptide fold change” value came out at 0.855 (10 µM) and 0.858 (50 µM).

As to “FHL2_Q14192_275_GFLTERDDILCPDCGK (UniProt Q14192)”, the “probe-labelled cysteine peptide fold change” value reads like this: (10 µM) -0.0813; (50 µM) -0.0756.

In the case of “FBN2_P35556_941_CELDTACPR (UniProt P35556)”, the “probe-labelled cysteine peptide fold change” value reads like this: (10 µM) 0.213; (50 µM) 0.26.

With “ETFDH_Q16134_387_LTFPGGLLIGCSPGFMNVPK (UniProt Q16134)”, the “probe-labelled cysteine peptide fold change” value (10 µM) is -0.688 and the “probe-labelled cysteine peptide fold change” value (50 µM) was -0.698.

Turning to “ELP5_Q8TE02_151_LPCTTLCQVLHAVSHQDSCPGDSSSVGK (UniProt Q8TE02)”, the “probe-labelled cysteine peptide fold change” value (10 µM) amounted to 0.0565 and the “probe-labelled cysteine peptide fold change” value (50 µM) came to 0.114.

On to “FAM111B_Q6SJ93_351_NYYFCSLPR (UniProt Q6SJ93)”, for which the “probe-labelled cysteine peptide fold change” value by setting is: (10 µM) -0.00273; (50 µM) 0.026.

“EIF3M_Q7L2H7_52_GAEISEENSEGGLHVDLAQIIEACDVCLKEDDK (UniProt Q7L2H7)”: the “probe-labelled cysteine peptide fold change” value by setting is: (10 µM) 0.0157; (50 µM) 0.134.

With “EHHADH_Q08426_227+233_QHPGCLAQEACVR (UniProt Q08426)”, the “probe-labelled cysteine peptide fold change” value (10 µM) worked out at 0.147 and the “probe-labelled cysteine peptide fold change” value (50 µM) is 0.0162.

For “FASN_P49327_2369_AKLTPGCEAEAETEAICFFVQQFTDMEHNR (UniProt P49327)”, the “probe-labelled cysteine peptide fold change” value runs as follows: (10 µM) -0.0758; (50 µM) -0.005.

“EIF3K_Q9UBQ5_87_CMIDQAHQEERPIR (UniProt Q9UBQ5)”: the “probe-labelled cysteine peptide fold change” value reads like this: (10 µM) 0.0313; (50 µM) 0.0963.

For the target “EEF1A1_P68104_411_FLKSGDAAIVDMVPGKPMCVESFSDYPPLGR (UniProt P68104)”, the “probe-labelled cysteine peptide fold change” value is, setting by setting: (10 µM) 0.947; (50 µM) 1.14.

Regarding “EXOC5_O00471_194_YHDLECQLIQEFTSAQR (UniProt O00471)”, the “probe-labelled cysteine peptide fold change” value by setting is: (10 µM) 0.139; (50 µM) 0.157.

As for “FGD3_Q5JSP0_284_QEVCGNLTLQHHMLEPVQR (UniProt Q5JSP0)”, the “probe-labelled cysteine peptide fold change” value by setting is: (10 µM) 0.0112; (50 µM) -0.0514.

Turning to “FNBP1_Q96RU3_511_RQSGLYDSQNPPTVNNCAQDR (UniProt Q96RU3)”, the “probe-labelled cysteine peptide fold change” value by setting is: (10 µM) 0.269; (50 µM) -0.0608.

With “EPHX2_P34913_232_VTGIQLLNTPAPLPTSCNPSDMSHGYVTVKPR (UniProt P34913)”, the “probe-labelled cysteine peptide fold change” value is 0.149 (10 µM) and -0.204 (50 µM).

Take “FLNB_O75369_991_KVVPCLVTPVTGR (UniProt O75369)”: the “probe-labelled cysteine peptide fold change” value reads like this: (10 µM) -0.0645; (50 µM) -0.0535.

Regarding “EFTUD2_Q15029_476_IEHTYTGGVDSDLGEAMSDCDPDGPLMCHTTK (UniProt Q15029)”, the “probe-labelled cysteine peptide fold change” value by setting is: (10 µM) -0.11; (50 µM) -0.51.

In the case of “FAM241A_Q8N8J7_2_CSAGELLR (UniProt Q8N8J7)”, the “probe-labelled cysteine peptide fold change” value is, setting by setting: (10 µM) 0.306; (50 µM) 0.559.

For the target “EIPR1_Q53HC9_95_VLTCAAVWR (UniProt Q53HC9)”, the “probe-labelled cysteine peptide fold change” value (10 µM) was found to be 0.109 and the “probe-labelled cysteine peptide fold change” value (50 µM) worked out at 0.137.

Consider “FTH1_P02794_91_KPDCDDWESGLNAMECALHLEK (UniProt P02794)”, for which the “probe-labelled cysteine peptide fold change” value is 0.166 (10 µM) and 0.847 (50 µM).

Consider “FRRS1_Q6ZNA5_107_NAEDLNGPPIGSFTLIDSEVSQLLTCEDIQGSAVSHR (UniProt Q6ZNA5)”, for which the “probe-labelled cysteine peptide fold change” value is, setting by setting: (10 µM) 0.66; (50 µM) 0.341.

On to “F2_P00734_407_WVLTAAHCLLYPPWDK (UniProt P00734)”, for which the “probe-labelled cysteine peptide fold change” value is 0.631 (10 µM) and 0.154 (50 µM).

In the case of “FAR2_Q96K12_104+111_EDMQELLSCTNIIFHCAATVR (UniProt Q96K12)”, the “probe-labelled cysteine peptide fold change” value (10 µM) is 0.0855 and the “probe-labelled cysteine peptide fold change” value (50 µM) worked out at 0.0839.

For the target “EPRS_P07814_1301+1309_VACVQVVIIPCGITNALSEEDK (UniProt P07814)”, the “probe-labelled cysteine peptide fold change” value is, setting by setting: (10 µM) -0.162; (50 µM) -0.139.

On to “FAM98B_Q52LJ0_220_INDALSCEYECR (UniProt Q52LJ0)”, for which the “probe-labelled cysteine peptide fold change” value is, setting by setting: (10 µM) -0.00202; (50 µM) 0.0911.

Consider “FH_P07954_434_LLGDASVSFTENCVVGIQANTER (UniProt P07954)”, for which the “probe-labelled cysteine peptide fold change” value (10 µM) was -0.504 and the “probe-labelled cysteine peptide fold change” value (50 µM) is -0.961.

Take “EXOSC8_Q96B26_60_LGNTTVICGVK (UniProt Q96B26)”: the “probe-labelled cysteine peptide fold change” value stood at 0.0322 (10 µM) and 0.0231 (50 µM).

Turning to “EDC4_Q6P2E9_838_ETCSTLAESPR (UniProt Q6P2E9)”, the “probe-labelled cysteine peptide fold change” value by setting is: (10 µM) -0.0668; (50 µM) -0.146.
